According to PubChem BioAssay AID504333 (National Center for Advancing Translational Sciences (NCATS), 2011):
In all, about 360,000 compounds went through this assay and about 16,000 (4.4%) were called active. Another 9% or so got no clear call; they are omitted. The sample holds actives, similar compounds and a random draw of the others, so the mix is not that of the screen. Values without a mark were called inactive. Calls follow the shape of the dose curve; as a rule, active = well fitted inhibition curve with a large enough effect; inconclusive = small, poorly fitted or top-dose-only effect; inactive = no such curve, though single readings can be large or run the other way.

target: Bromodomain adjacent to zinc finger domain protein 2B (Homo sapiens) (UniProt Q9UIF8); test: qHTS Assay for Inhibitors of BAZ2B; details: AlphaScreen BAZ2B-H3K14Ac peptide displacement; series mostly up to 114 µM; activity change, negative = inhibition: at the top concentration; also: nearly all actives have a fitted effect of over 60% in size
Sequence (Q9UIF8 whole entry, looked up, the tested form may be a part): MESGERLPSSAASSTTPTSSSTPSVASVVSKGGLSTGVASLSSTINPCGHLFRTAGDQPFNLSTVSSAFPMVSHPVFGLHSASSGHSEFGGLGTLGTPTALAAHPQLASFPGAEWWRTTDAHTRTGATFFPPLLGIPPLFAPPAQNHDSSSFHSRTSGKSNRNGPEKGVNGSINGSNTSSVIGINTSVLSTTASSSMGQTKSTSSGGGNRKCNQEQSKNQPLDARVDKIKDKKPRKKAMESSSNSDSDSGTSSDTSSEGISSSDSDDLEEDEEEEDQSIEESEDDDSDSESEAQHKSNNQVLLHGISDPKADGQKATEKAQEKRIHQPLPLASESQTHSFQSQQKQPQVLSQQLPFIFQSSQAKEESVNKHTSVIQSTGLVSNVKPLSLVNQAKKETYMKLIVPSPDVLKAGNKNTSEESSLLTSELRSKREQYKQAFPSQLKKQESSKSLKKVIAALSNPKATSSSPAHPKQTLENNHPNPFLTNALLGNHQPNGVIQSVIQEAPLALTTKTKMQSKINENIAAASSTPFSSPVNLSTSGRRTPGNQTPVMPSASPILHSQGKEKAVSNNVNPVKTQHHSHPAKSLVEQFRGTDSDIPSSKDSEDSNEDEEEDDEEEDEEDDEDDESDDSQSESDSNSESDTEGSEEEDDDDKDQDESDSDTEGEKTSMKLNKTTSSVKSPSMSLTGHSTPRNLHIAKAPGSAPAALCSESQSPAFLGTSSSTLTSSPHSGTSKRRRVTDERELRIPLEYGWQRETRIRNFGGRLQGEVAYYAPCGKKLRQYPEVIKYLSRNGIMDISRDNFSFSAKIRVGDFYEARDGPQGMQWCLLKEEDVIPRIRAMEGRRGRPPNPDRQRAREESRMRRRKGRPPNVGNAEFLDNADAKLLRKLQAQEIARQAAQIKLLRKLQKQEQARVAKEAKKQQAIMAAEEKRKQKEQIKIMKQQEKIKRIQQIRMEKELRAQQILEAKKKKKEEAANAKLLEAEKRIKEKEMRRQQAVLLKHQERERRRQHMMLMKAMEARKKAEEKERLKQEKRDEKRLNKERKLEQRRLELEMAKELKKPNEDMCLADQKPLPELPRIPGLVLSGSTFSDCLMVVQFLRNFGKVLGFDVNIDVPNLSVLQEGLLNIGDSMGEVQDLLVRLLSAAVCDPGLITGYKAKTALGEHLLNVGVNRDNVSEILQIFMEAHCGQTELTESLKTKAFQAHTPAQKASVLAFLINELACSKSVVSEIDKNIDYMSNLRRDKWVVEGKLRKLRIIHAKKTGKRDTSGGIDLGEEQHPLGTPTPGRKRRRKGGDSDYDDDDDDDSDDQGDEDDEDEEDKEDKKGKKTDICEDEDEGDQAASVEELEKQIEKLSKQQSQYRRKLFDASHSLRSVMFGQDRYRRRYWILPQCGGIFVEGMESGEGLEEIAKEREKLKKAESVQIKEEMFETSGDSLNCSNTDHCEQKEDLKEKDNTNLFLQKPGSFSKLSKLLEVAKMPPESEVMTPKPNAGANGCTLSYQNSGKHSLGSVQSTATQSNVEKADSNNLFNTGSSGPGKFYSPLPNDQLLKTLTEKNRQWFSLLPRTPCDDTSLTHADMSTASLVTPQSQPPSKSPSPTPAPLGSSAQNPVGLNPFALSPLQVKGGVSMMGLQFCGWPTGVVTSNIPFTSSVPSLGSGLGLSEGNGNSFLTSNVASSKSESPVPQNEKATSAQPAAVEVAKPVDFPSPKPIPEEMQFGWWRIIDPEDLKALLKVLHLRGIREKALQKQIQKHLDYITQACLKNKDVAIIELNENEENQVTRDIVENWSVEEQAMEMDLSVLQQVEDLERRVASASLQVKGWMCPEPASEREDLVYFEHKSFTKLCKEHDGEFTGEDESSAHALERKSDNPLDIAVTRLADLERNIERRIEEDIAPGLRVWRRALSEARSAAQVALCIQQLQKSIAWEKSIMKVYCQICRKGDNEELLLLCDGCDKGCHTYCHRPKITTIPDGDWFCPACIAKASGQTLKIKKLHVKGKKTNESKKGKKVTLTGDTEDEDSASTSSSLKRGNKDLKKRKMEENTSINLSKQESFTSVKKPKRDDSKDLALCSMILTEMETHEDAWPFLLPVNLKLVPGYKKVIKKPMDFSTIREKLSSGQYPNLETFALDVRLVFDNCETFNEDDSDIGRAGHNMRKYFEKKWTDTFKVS
From the text: BAZ2B (bromodomain adjacent to zinc finger domain, 2B) belongs to a family of ubiquitously expressed bromodomain containing proteins, which biological function has not yet been elucidated. […] The interaction of BAZ2B with ISWI mediated by the BAZ1 motif has recently been described. […] The protocol is based on the AlphaScreen (PerkinElmer) displacement assay developed by NCGC [5], but uses the peptide ligand Biot-H3K14Ac, a high affinity binding partner for BAZ2B, in an AlphaScreen format. Although AlphaScreen has significant advantages with its utility in a variety of epigenetic target assays, the primary screening data provided in this deposition should be used with caution due to the prevalence of screening artifacts. The top compound concentration tested was 110uM in this assay, which increases number of actives and potential artifacts. An AlphaScreen counterscreen is highly recommended to be run against any putative actives to eliminate non-specific artifacts. Alternatively, one can use other AlphaScreen assays in PubChem to filter out promiscuous hits. Eberharter, A. et al. ACF1 improves the effectiveness of nucleosome mobilization by ISWI through PHD-histone contacts. The EMBO journal 23, 4029-4039. 2004. PMID: 15457208 [2] Jones, M.H. et al. A novel family of bromodomain genes. Genomics 63, 40-45. 2000. PMID: 10662543 [3] Yasgar, et al. Compound Management for Quantitative High-Throughput Screening. JALA. 2008 Apr;13(2):79-89. PMID: 18496600 [4] Inglese, et al. Quantitative high-throughput screening: a titration-based approach that efficiently identifies biological activities in large chemical libraries. Proc Natl Acad Sci. 1;103(31):11473-8. 2006. PMID: 16864780 [5] Quinn et al. A chemiluminescence-based method for identification of histone lysine methyltransferase inhibitors. Mol Biosyst 6(5): 782-8. 2010. PMID: 20567762 [6] Baell,Holloway. New substructure filters for removal of pan assay interference compounds (PAINS) from screening libraries and for their exclusion in bioassays. J Med Chem. 53(7):2719-40. 2010. PMID: 20131845 NIH Molecular Libraries Probe Production Network [MLPCN] NIH Chemical Genomics Center [NCGC] Structural Genomics Consortium (SGC) NIH Grant: 5U54 MH084681-02
To each well of a 1,536w plate, 2ul of BAZ2B protein (final 50nM) and 1ul biotinylated histone peptide acetylated at Lys14 [b-H3(5-23)K14Ac] (final 50nM) were added in 1x PBS buffer, pH 7.4, containing 0.01% Tween-20, using a nanoliter dispenser. Formation of a protein-peptide complex proceeded at room temperature for 30 min. A Kalypsys pin-tool was employed to transfer 23 nL of library compound solution in DMSO to each well. Following a 30 min incubation of the protein-peptide complex with compounds at room temperature, a mixture of 40 ug/mL each streptavidin-coated donor and nickel chelate acceptor AlphaScreen beads (final 10 ug/mL) were added in a 1ul dispense for a final volume of 4ul. A brief centrifugation followed (1000rpm, 1 min) and were then incubated protected from the light for 20 min at room temperature. Plates were read on an EnVision multilabel plate reader using the 1,536 plate HTS AlphaScreen aperture (excitation time 80 ms, measurement time 240 ms).
% is scaled to controls: 0 for no effect and ±100 for the full control effect; potency is read from the fitted curve at half-maximal effect.

Question: CCOCCCNC(=O)c1c(NC(=O)Cc2coc3ccc(C)cc23)sc2c1CCC2 was tested. Which “activity change, negative = inhibition” value did it give?
Answer: -24%

Question: With COc1ccc(NC(=O)c2ccc3oc(=O)c(S(=O)(=O)c4ccc(F)cc4)cc3c2)c(OC)c1 as the compound, how does the “activity change, negative = inhibition” value read?
Answer: -14.1%

Question: Which “activity change, negative = inhibition” value does the source give for COc1ccc(OC)c(NC(=O)CSC2=Nc3ccccc3C3=NC(CC(=O)NCCc4ccccc4)C(=O)N23)c1 (stereo not given) here?
Answer: -15.3%

Question: Which “activity change, negative = inhibition” value does the source give for COc1cc(C2c3c(oc4ccccc4c3=O)C(=O)N2c2nc(C)c(C)s2)ccc1O (stereo not given) here?
Answer: 1.61%

Question: Which Potency does the source give for CN(C)c1ccc(/C=C/C(=O)c2ccc(C(C)(C)C)cc2)cc1[N+](=O)[O-] here?
Answer: 8.91 µM (active)

Question: Cc1ccc(NC(=O)Cn2c(=O)n(-c3ccccc3)c(=O)c3c4c(sc32)CCCC4)cc1 was tested. Which “activity change, negative = inhibition” value did it give?
Answer: -2.88%

Question: With CCOc1c(OC)cc(C2C(C#N)=C(N)Oc3n[nH]c(-c4ccncc4)c32)cc1OC (stereo not given) as the compound, how does the “activity change, negative = inhibition” value read?
Answer: -6.04%

Question: CCOC(=O)c1ccc(CN(Cc2ccccc2)S(=O)(=O)c2ccc(Cl)cc2)cc1 was tested. Which “activity change, negative = inhibition” value did it give?
Answer: 47.5%

Question: For CCOc1ccccc1NC(=O)CN1CCCN(Cc2cccc(Cl)c2)S1(=O)=O, which “activity change, negative = inhibition” value is on record?
Answer: -0.932%

Question: Which “activity change, negative = inhibition” value does the source give for COC(=O)[C@H]1[C@H]2C[C@H]3c4[nH]c5ccccc5c4CCN3C[C@@H]2CC[C@@H]1O here?
Answer: 0.163%

Question: Which “activity change, negative = inhibition” value does the source give for COc1ccc(-c2cc(C(=O)N(C)Cc3ccccc3)c3ccccc3n2)cc1 here?
Answer: -2.29%

Question: For COc1ccccc1-c1nnc(NC(=O)c2cccc(N3C(=O)CCC3=O)c2)o1, which Potency is on record?
Answer: 25.1 µM (active)

Question: With CC(C)(C)OC(=O)N1CCC(c2c(C(=O)N3CCN(c4cccc(Cl)c4)CC3)cnn2-c2cccc(Cl)c2)CC1 as the compound, how does the “activity change, negative = inhibition” value read?
Answer: 2.35% [at 57.1 µM]

Question: With CCOc1ccc(CNC(=O)Cn2cc3c(n2)-c2c(oc(C(=O)N4CCCC4)c2C)CC3)cc1 as the compound, how does the “activity change, negative = inhibition” value read?
Answer: -26.1%

Question: CC(=O)N1CCN(CC(c2ccccc2)c2ccccc2)CC1 was tested. Which “activity change, negative = inhibition” value did it give?
Answer: -23.7%

Question: Which Potency does the source give for COc1cccc(Cn2c(SCc3ccc(C(=O)N4CCC(C)CC4)cc3)nc3ccncc32)c1 here?
Answer: 22.4 µM (active)

Question: How did the “activity change, negative = inhibition” value turn out when COc1ccccc1NC(=O)Cn1cnc2ccc(S(=O)(=O)N3CCC(C)CC3)cc2c1=O was run?
Answer: -23.3%

Question: How did the “activity change, negative = inhibition” value turn out when COc1ccccc1CNC(=O)NCc1noc2ccc(C)cc12 was run?
Answer: -0.276%

Question: COc1ccc(NC(=O)CSc2nc(N)c(-c3ccccc3)c(=O)[nH]2)cc1 was tested. Which “activity change, negative = inhibition” value did it give?
Answer: 0.717%

Question: COc1cccc(NC(=O)CN2CCN(c3nc(-c4cccc(OC)c4)cs3)CC2)c1 was tested. Which “activity change, negative = inhibition” value did it give?
Answer: -10.8%

Question: For Cc1[nH]c2c(C(=O)N3CCCC(CCC(=O)NCc4ccccc4F)C3)cccc2c1C (stereo not given), which Potency is on record?
Answer: 70.8 µM (active)

Question: For COc1ccccc1CNc1ccc(-c2nc(-c3ccccc3C)no2)cc1[N+](=O)[O-], which “activity change, negative = inhibition” value is on record?
Answer: -15%

Question: Which Potency does the source give for C=CCSc1nnc(N2C(=O)C(O)=C(C(=O)c3ccco3)C2c2ccc(F)cc2)s1 (stereo not given) here?
Answer: 50.1 µM (active)

Question: How did the Potency turn out when COc1cccc(OC)c1C(=O)NC(=S)NCc1ccco1 was run?
Answer: 79.4 µM (active)

Question: How did the “activity change, negative = inhibition” value turn out when Cc1ccc(-c2cnc(C3CC3)o2)cc1S(=O)(=O)Nc1cccc(C)c1C was run?
Answer: -29.3%

Question: For CC1=C(C(=O)OCc2ccc(C)cc2)C(c2ccccc2Cl)CC(=O)N1 (stereo not given), which “activity change, negative = inhibition” value is on record?
Answer: -7.46%

Question: With CC1CN(C(=O)N2CCC(C(=O)NCc3cccs3)CC2)c2ccccc2O1 (stereo not given) as the compound, how does the “activity change, negative = inhibition” value read?
Answer: -1.78%

Question: For Cc1c(CCC(=O)O)c(=O)oc2c(C)c(OCc3ccccc3Cl)ccc12, which Potency is on record?
Answer: 70.8 µM (active)

Question: How did the “activity change, negative = inhibition” value turn out when Cc1ccccc1Nc1c(-c2ccccc2)nc2ncccn12 was run?
Answer: -5.09%

Question: COc1ccccc1CNC(=O)CCn1c(=O)c2ccccc2n(CC(=O)Nc2cccc(Cl)c2)c1=O was tested. Which Potency did it give?
Answer: 79.4 µM (active)

Question: With Cc1ccc(NC(=O)c2cccs2)cc1S(=O)(=O)N(C)C as the compound, how does the “activity change, negative = inhibition” value read?
Answer: 9.52%

Question: COc1cc(C2C(C#N)=C(N)Oc3n[nH]c(-c4ccccn4)c32)cc(OC)c1OC (stereo not given) was tested. Which “activity change, negative = inhibition” value did it give?
Answer: -3.91%

Question: With Cc1cc(/C=N/n2cnnc2)c(C)n1-c1cccc(C(=O)O)c1 as the compound, how does the Potency read?
Answer: 35.5 µM (active)

Question: With CCc1nnc(NC(=O)Cc2cccs2)s1 as the compound, how does the “activity change, negative = inhibition” value read?
Answer: -9.54%

Question: How did the “activity change, negative = inhibition” value turn out when CCC(C)c1ccc2oc(-c3ccc(NC(=O)c4cc5ccccc5o4)cc3)nc2c1 (stereo not given) was run?
Answer: -1.68%

Question: With Cc1ccc(C(=O)N2CCc3cc(CNC(=O)c4ccc(Br)cc4)ccc32)cc1 as the compound, how does the “activity change, negative = inhibition” value read?
Answer: -10.7%

Question: For COC(=O)c1ccccc1NC(=O)C(Cc1ccccc1)N1Cc2ccccc2C1=O (stereo not given), which “activity change, negative = inhibition” value is on record?
Answer: -0.606%

Question: For Cc1cccc(Nc2nc(C)nc(N)c2S(=O)(=O)c2ccccc2)c1, which “activity change, negative = inhibition” value is on record?
Answer: -15.6%

Question: CSc1nnc(NC(=O)c2nc(S(=O)(=O)Cc3ccc(C)cc3)ncc2Cl)s1 was tested. Which Potency did it give?
Answer: 56.2 µM (active)

Question: For c1ccc(C2c3[nH]c4ccccc4c3CCN2Cc2cccn2-c2cccnc2)nc1 (stereo not given), which Potency is on record?
Answer: 31.6 µM (active)

Question: For COc1ccc(NC(=O)C(=O)NCc2ccco2)cc1, which “activity change, negative = inhibition” value is on record?
Answer: 3.4%

Question: For COc1ccc(CCNC(=O)c2ccc3c(c2)sc2nc(-c4ccc(C)cc4)cn23)cc1OC, which “activity change, negative = inhibition” value is on record?
Answer: -0.933%

Question: Which “activity change, negative = inhibition” value does the source give for COc1cc(/C=C/C2=CC(C)(C)NC(=S)N2)cc(OC)c1OC here?
Answer: -25.7%

Question: O=C(N/N=C/c1ccccc1O)C1CCCC1 was tested. Which “activity change, negative = inhibition” value did it give?
Answer: 12.8%

Question: CC1CCN(S(=O)(=O)c2nnc(NC(=O)COc3ccccc3F)s2)CC1 was tested. Which “activity change, negative = inhibition” value did it give?
Answer: 0.509%

Question: How did the “activity change, negative = inhibition” value turn out when Cc1cccc(C(=O)OCC(=O)Nc2ccc(F)cc2)c1 was run?
Answer: 2.82%

Question: How did the “activity change, negative = inhibition” value turn out when O=C1CN(C(=O)Nc2ccccc2C(F)(F)F)C(c2ccccc2)c2c(sc3c2CCCC3)N1 (stereo not given) was run?
Answer: -2.91%

Question: Which “activity change, negative = inhibition” value does the source give for O=c1cc(-c2ccccc2)n2c(SCc3ccccc3)nnc2[nH]1 here?
Answer: 1.16%

Question: Cc1ccccc1Nc1nc(-c2cccnc2)cs1 was tested. Which Potency did it give?
Answer: 39.8 µM (active)

Question: COc1ccccc1CNCc1cccs1 was tested. Which “activity change, negative = inhibition” value did it give?
Answer: 2.33%
